Source: paper PMC7862700, “An all-to-all approach to the identification of sequence-specific readers for epigenetic DNA modifications on cytosine”

Target: T1, ELK3 (Homo sapiens, UniProt P41970 1-407)
T1 sequence: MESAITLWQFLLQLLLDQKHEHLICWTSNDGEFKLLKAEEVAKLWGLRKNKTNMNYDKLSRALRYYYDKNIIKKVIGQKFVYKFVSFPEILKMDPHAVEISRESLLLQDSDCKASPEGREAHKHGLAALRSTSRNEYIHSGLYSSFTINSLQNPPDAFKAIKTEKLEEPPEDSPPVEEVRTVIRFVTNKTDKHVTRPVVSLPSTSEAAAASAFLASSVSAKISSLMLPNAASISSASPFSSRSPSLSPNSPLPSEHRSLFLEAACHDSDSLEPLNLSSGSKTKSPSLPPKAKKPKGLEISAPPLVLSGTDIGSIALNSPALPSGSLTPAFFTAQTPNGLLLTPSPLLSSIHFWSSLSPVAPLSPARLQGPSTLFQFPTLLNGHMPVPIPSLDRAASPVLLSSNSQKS
Test: DAPPL (digital affinity profiling via proximity ligation, sequencing); 10 mM Tris-HCl pH 7.5, 50 mM NaCl, 1 mM DTT, 4% glycerol, room temperature, 30 min; GST-TFs on glutathione beads, 16-mer random dsDNA library, 0.1% formaldehyde crosslink after washing; high values mean tight binding
Conditions: protein: recombinant; tags: N-terminal GST; dsDNA, one strand shown
Procedure, shortened: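 After expression in yeast as GST fusions, human transcription factors were bound to glutathione beads, DNA-barcoded and mixed with a tag-only sample. The pools were incubated with 200 nmole of a 16-mer random double-stranded DNA library in Tris/NaCl/DTT/glycerol buffer (30 min, room temperature), washed and crosslinked with 0.1% formaldehyde. Proximity ligation with BsaI/T4 ligase ran for 1 h at 37 °C, before PCR amplification and sequencing on an Illumina NextSeq500. Binding signal is a hexamer's read frequency for a factor divided by its frequency for the tag-only sample.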

Sequence | binding signal
TAGAAA | 1.09 fold enrichment (6-mer frequency, TF over GST control)
GTTTTG | 1.11 fold enrichment (6-mer frequency, TF over GST control)
TCCGTC | 1.47 fold enrichment (6-mer frequency, TF over GST control)
CAAACT | 1.23 fold enrichment (6-mer frequency, TF over GST control)
GACTAC | 1.1 fold enrichment (6-mer frequency, TF over GST control)
ACTCAT | 1.34 fold enrichment (6-mer frequency, TF over GST control)
TATAGA | 1.14 fold enrichment (6-mer frequency, TF over GST control)
TTAAAT | 1.25 fold enrichment (6-mer frequency, TF over GST control)
TCGTTC | 1.23 fold enrichment (6-mer frequency, TF over GST control)
TGTAGC | 1.27 fold enrichment (6-mer frequency, TF over GST control)
CACATT | 1.13 fold enrichment (6-mer frequency, TF over GST control)
CAGCTT | 1.3 fold enrichment (6-mer frequency, TF over GST control)
AATTCA | 1.47 fold enrichment (6-mer frequency, TF over GST control)
ATGGAC | 1.19 fold enrichment (6-mer frequency, TF over GST control)
TACTCG | 1.22 fold enrichment (6-mer frequency, TF over GST control)
TGGTAG | 1.11 fold enrichment (6-mer frequency, TF over GST control)
GGTACT | 1.35 fold enrichment (6-mer frequency, TF over GST control)
TAGAAG | 1.13 fold enrichment (6-mer frequency, TF over GST control)
CTAGGC | 1.1 fold enrichment (6-mer frequency, TF over GST control)
CGCTCT | 1.18 fold enrichment (6-mer frequency, TF over GST control)

Sequence | binding signal
GTCCCG | 1.26 fold enrichment (6-mer frequency, TF over GST control)
ACCTGA | 1.07 fold enrichment (6-mer frequency, TF over GST control)
TACGCA | 1.25 fold enrichment (6-mer frequency, TF over GST control)
CACGCG | 1.14 fold enrichment (6-mer frequency, TF over GST control)
GTTCCC | 1.23 fold enrichment (6-mer frequency, TF over GST control)
CCACTG | 1.2 fold enrichment (6-mer frequency, TF over GST control)
TTATAG | 1.03 fold enrichment (6-mer frequency, TF over GST control)
CCGGCA | 1.5 fold enrichment (6-mer frequency, TF over GST control)
CTTTAG | 1.11 fold enrichment (6-mer frequency, TF over GST control)
TCCGGA | 2.67 fold enrichment (6-mer frequency, TF over GST control)
ATGTCA | 1.02 fold enrichment (6-mer frequency, TF over GST control)
AATTCT | 1.38 fold enrichment (6-mer frequency, TF over GST control)
TCTGAC | 1.24 fold enrichment (6-mer frequency, TF over GST control)
GAATCC | 1.08 fold enrichment (6-mer frequency, TF over GST control)
CGTCCC | 1.57 fold enrichment (6-mer frequency, TF over GST control)
TCTTCA | 1.27 fold enrichment (6-mer frequency, TF over GST control)
AACTAT | 1.36 fold enrichment (6-mer frequency, TF over GST control)
CGAAGC | 1.49 fold enrichment (6-mer frequency, TF over GST control)
CCTGCC | 1.13 fold enrichment (6-mer frequency, TF over GST control)
ATTGCT | 1.22 fold enrichment (6-mer frequency, TF over GST control)
